Screen size: about 6,200 compounds; about 2,900 (47%) were called active. The set was probably picked from earlier hits. The list shows a part of the results. Values without a mark were called inactive. Cut-off read from the data, not from the text of the source: active = inhibition above about 50%; inactive = the rest.

A short description of the test: Mycobacterium tuberculosis growth inhibition, primary screen (AID 1259343). The following applies: inhibition: at 10 µM, stronger effect = higher value; outcome: 10 uM.
For the compound `FC(F)(F)c1ccc(NCc2csc(-c3ccco3)n2)cc1`, the inhibition (usually the relative decrease from the control value, in per cent) was 89.6% (active).
The same measure for `CN(Cc1ccccc1)c1cccc(-n2ccnc2)n1`: 3.53%.
Consider `O=C1COc2ccc(C(=O)C=Cc3ccc4ccccc4c3)cc2N1`, for which the inhibition is 62.3% (active).
Consider `COC(=O)CSc1nnc(N2CCN(c3ccccc3)CC2)s1`, for which the inhibition was 75.5% (active).
The figure for `Cc1oc(-c2ccc(F)cc2F)nc1CN(C)Cc1ccccc1C(F)(F)F` is 30.1%; for `O=C(NCc1ccc(Cl)cc1)c1c(O)nc2sccn2c1=O` it is 81.1% (active).
The figure for `O=S(=O)(Nc1ccc(Br)cc1Cl)c1ccc(F)cc1` is 50.5% (active); for `COc1cccc2c1OC(c1ccccn1)N1N=C(c3ccccc3)CC21` (centres undefined) it is -22.4%.
The figure for `C(=Nc1ccc(C23CC4CC(CC(C4)C2)C3)cc1)c1cccnc1` is 7.01%; for `O=C(c1ccc(Cl)cc1)C1CCCN(Cc2cccc3cnccc23)C1` (centres undefined) it is -4.04%.
For the compound `Cc1cccc(C)c1Cn1c(C)c(C(=O)NCc2ccc(Cl)c(Cl)c2)sc1=O`, the inhibition is 16.1%.
The figure for `Cc1cc(Cl)cc(C)c1OCC(=O)NNc1ccc(F)cc1` is 96.3% (active); for `C=CCN(CC=C)C(=S)NC(=O)c1ccc(C)cc1` it is 98.4% (active); for `COc1ccccc1OCCCOc1ccc(C)cc1Br` it is 34.8%.
The same measure for `Cc1ccc2c(=O)c(-c3cccc(C(F)(F)F)c3)coc2c1`: 57.7% (active); for `CN(Cc1ccc(Br)s1)C(=O)c1ccccc1O`: 89.5% (active).
`CCC(C)(C)C1CCC(NC(=O)c2cccc(-n3cnnn3)c2)CC1` (centres undefined): the inhibition is 24.6%.
The figure for `C#CCN(CC=C)Cc1nc(-c2ccc(OCC)cc2)oc1C` is -15.4%.
The same measure for `O=C1CSC(=NN=Cc2cc(Br)ccc2O)N1`: 102% (active); for `COCCNC(=O)Cc1cc(-c2cc3ccccc3o2)on1`: 34.7%; for `O=C(O)CC1(CC(=O)Nc2cc(C(F)(F)F)cc(C(F)(F)F)c2)CCCCC1`: 88.4% (active).
With `Fc1ccc(C2C=C(c3ccccc3)Nc3nc(C(F)(F)F)nn32)cc1F` (centres undefined), the inhibition is 3.02%.
For `CC(N=c1ccccn1C(=O)Nc1ccc(Cl)c(Cl)c1)c1ccco1` (centres undefined), the inhibition was -3.96%.
Consider `O=c1c(NCCc2ccccc2)nccn1-c1ccccc1`, for which the inhibition was 23.1%.
On to `CC(C)NC(=S)NN=Cc1cccs1`, for which the inhibition was 100% (active).
The figure for `CCc1nc2ccc(C(=O)NCCOc3ccc(OC)cc3)cn2c1N(C=O)Cc1ccc(OC)cc1` is 47%; for `CC(=O)Nc1ccc(OCc2cccc(C(F)(F)F)c2)cc1` it is 57.6% (active); for `COc1ccc(C(NC(=O)c2ccc(C)s2)C2CC2)cc1` (centres undefined) it is 83.9% (active).
The same measure for `CN(C(=O)CSc1nc2sc3c(c2c(=O)n1C)CCCC3)C1CCCCC1`: 18.9%; for `N#Cc1ccc(NS(=O)(=O)c2ccc(F)cc2)cc1`: 77.8% (active); for `N#Cc1ccc(C(=O)Nc2ccccc2N2CCCCCC2)cc1`: 39.7%.
Take `Cc1c(NC(=S)NCc2ccccn2)c(=O)n(-c2ccccc2)n1C`: the inhibition is 92.7% (active).
The same measure for `O=C(NCC1CCCCO1)c1ccc2oc(CCCc3ccccc3)nc2c1` (centres undefined): 47%; for `O=C(CCl)N1CCN(Cc2cccc3ccccc23)CC1`: 71.9% (active); for `Oc1ccc(F)cc1C1=NNC(c2ccc(Cl)cc2)C1` (centres undefined): 60.6% (active).
Take `CCc1nnc(NC(=O)c2ccc(O)c(Cl)c2)s1`: the inhibition is 81.3% (active).
The figure for `CC(C)c1ccc(-n2nnnc2SC(C)c2nnc(-c3ccc([N+](=O)[O-])cc3)o2)cc1` (centres undefined) is 18.5%; for `CC(C)c1ccc(C(=O)Nc2nnc(C(C)C)s2)cc1` it is 90% (active).
The figure for `N#Cc1ccc(NC(=O)NCc2ccn(-c3ccccc3)n2)cc1` is 32.1%; for `CC(O)c1cnc(-c2ccc(Br)cc2)s1` (centres undefined) it is 35.9%; for `O=C(C[P+](c1ccccc1)(c1ccccc1)c1ccccc1)C12CC3CC(CC(C3)C1)C2` it is 95.7% (active).
The same measure for `O=C(NCC1CCCC1)c1csc(Br)c1`: 95.4% (active); for `Cc1cc(C)c2sc(NCC(C)C)nc2c1`: 13.6%; for `O=C(NCC1CCCO1)c1ccc(Br)o1` (centres undefined): 83.8% (active).
For the compound `NC(=S)COc1ccccc1`, the inhibition was 65.4% (active).
`NC(=O)c1c(NC(=O)CC23CC4CC(CC(C4)C2)C3)sc2c1CCC2`: the inhibition is 70.6% (active).
The same measure for `Cn1nnnc1SCc1ccc(Cl)c(Cl)c1`: 37.6%; for `CC(=O)c1ccc(OCc2cc(C(=O)N(C)Cc3ccon3)no2)cc1`: 80.4% (active).
The figure for `CN(Cc1cccc(C(F)(F)F)c1)C(=O)c1cn(Cc2ccccc2Cl)nn1` is 20.9%.
The same measure for `COc1ccc(C)cc1CCNC(=O)c1ccsc1`: 26.8%; for `O=C(CCc1ccc(O)cc1)c1c(O)cc(O)cc1O`: 93.3% (active); for `Cn1ccc(NC(=O)c2cc3c(s2)CCC(C(C)(C)C)C3)n1` (centres undefined): 49.2%.
Turning to `CCc1cccc(N2CCC(NC(=O)Nc3nccs3)CC2)c1`, the inhibition was 51.4% (active).
Consider `CNC(C)c1ccc(Sc2ccc(C(C)C)cc2)c(F)c1` (centres undefined), for which the inhibition was 67% (active).
The same measure for `Cc1ccc(CN(C)C(=O)c2cc(Br)c[nH]2)o1`: 44.1%; for `Cn1cc(C=NNc2ccccc2)c2ccccc21`: -30.1%; for `O=C(NN=Cc1ccco1)c1cc(-c2ccc(Cl)cc2)n[nH]1`: 43.3%.
The figure for `Clc1ccc(NN=C2CCN(Cc3ccccc3)CC2)cc1` is 94.7% (active); for `Cc1cc2ncn(Cc3ccc(C(C)C)cc3)c2cc1C` it is -9.75%; for `O=C(Nc1nnc(C2CC(=O)N(c3ccccc3)C2)o1)C1=COCCO1` (centres undefined) it is 93.6% (active).
Consider `CC1(C)Oc2ccc(NC(=O)c3ccnc(NC4CC4)c3)cc2O1`, for which the inhibition was -11.8%.
The figure for `CN=c1scc(-c2cccc(Br)c2)n1N=Cc1ccncc1` is 13.7%.
In the case of `Cc1ccc(NC2=CC(=O)c3sc(C)nc3C2=O)cc1`, the inhibition is 99.8% (active).
For the compound `CC1CN=C(Nc2ccc(C(C)C)cc2)S1` (centres undefined), the inhibition was 6.24%.

These data come from PubChem BioAssay AID1259343 (VanderVen Lab, College of Veterinary Medicine, Cornell …, 2017).
